Compound activity as filed in PubChem.
The list is not random: actives were taken first. Their share in the collection is about 2.4%.
D2 ag-1 – agonists of human D2 dopamine receptor | HEK293 T-REx D2 cells, calcium flux agonist mode | hit rate 0.53% among 340,000 | activation, % at 2 µM | P14416;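 active = activation over 3 SD above normal in the single-dose calcium agonist read, cut at about 30% in these data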; also: 0% is about no effect
Target sequence (P14416 whole entry, looked up): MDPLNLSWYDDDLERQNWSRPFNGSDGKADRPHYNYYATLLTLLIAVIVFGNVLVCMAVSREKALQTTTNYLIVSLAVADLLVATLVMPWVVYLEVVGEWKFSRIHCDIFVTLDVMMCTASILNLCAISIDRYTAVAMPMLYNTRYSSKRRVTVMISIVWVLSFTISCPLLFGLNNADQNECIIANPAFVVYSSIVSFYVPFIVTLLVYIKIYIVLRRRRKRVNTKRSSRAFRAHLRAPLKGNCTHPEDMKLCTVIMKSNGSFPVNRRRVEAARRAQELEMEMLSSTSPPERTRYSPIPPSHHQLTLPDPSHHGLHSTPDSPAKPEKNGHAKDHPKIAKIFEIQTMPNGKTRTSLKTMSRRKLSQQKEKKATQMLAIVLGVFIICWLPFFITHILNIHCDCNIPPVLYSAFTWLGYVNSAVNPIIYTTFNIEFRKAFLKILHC
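Agonism is scored from calcium flux in a force-coupled, inducible HEK293 cell line expressing D2, read kinetically for 180 s after compound addition against dopamine controls.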
D2 PAM-1 – potentiates the human D2 dopamine receptor allosterically. potentiation, % (concentration not given with the values). AID 624464. P14416. DiscoveRx D2 beta-arrestin cells, luminescence, 90 min; 100% = 57 uM dopamine signal. hit rate 0.23% among 360,000; in the data active = potentiation above about 50%
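D2 cells co-treated with compound plus 50 nM dopamine (EC20) for 90 min at 37 deg C to detect potentiation. Beta-arrestin recruitment was read as enzyme-fragment luminescence after 1 h at ambient temperature. Full response was set by 57 uM dopamine.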
D2 antag – antagonizes the human D2 dopamine receptor | P14416 | HEK293 TREx D2 cells, calcium flux, dopamine EC80 | inhibition, % at 10 µM | hit rate 2% among 340,000 | AID 485344; in the data active = inhibition above about 30%; inactive = below that, where a call was filed; also: 0% is about no effect
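HEK293 T-REx D2 cells, tet-induced, calcium dye no-wash. Cpd pintool add, 180 s kinetic, then EC80 DA, 180 s kinetic. Ca flux read.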
D2 PAM-2 – D2 dopamine receptor (human) potentiation; P14416; HEK293 T-REx D2, calcium flux, EC20 dopamine potentiation; potentiation, % at 10 µM; hit rate 0.34% among 340,000;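 active = potentiation over 3 SD above the plate norm, cut at about 30% in these data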; also: 0% is about no effect
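Primary screen. Calcium kinetics in induced HEK293 T-REx D2 cells: compound pre-addition 180 s, EC20 dopamine, 180 s more.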
D2 ag-2 – agonists of human D2 dopamine receptor (beta-arrestin); DiscoveRx PathHunter D2 beta-arrestin, luminescence, 90 min; 100% = 57 uM dopamine signal; AID 624465; hit rate 0.084% among 360,000; activation, % (no concentration beside the values); P14416; in the data active = activation above about 40%
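Agonist mode: compounds alone added to overnight-plated D2 PathHunter cells for 90 min at 37 C, with 57 uM final dopamine (EC100) defining full response. Beta-arrestin recruitment detected by chemiluminescent reagent, read after 1 h at ambient temperature.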
* marks the source's active call; other numbers are inactive results.

O=C(NCCCN1CCCCC1)c1ccc2c(c1)NC(=O)C(N1CCCCC1)S2 (centres undefined) was read as D2 ag-1 0, D2 PAM-1 -48, D2 antag 47*, D2 PAM-2 -21 and D2 ag-2 -6.
For O=C(COc1ccccc1Cl)Nc1cnn(Cc2ccccc2)c1 the results were D2 ag-1 -1, D2 PAM-1 -13, D2 antag -14, D2 PAM-2 -3 and D2 ag-2 1.
CC(C)NS(=O)(=O)c1ccc(OCC(=O)N2CCCC2)cc1 was read as D2 PAM-1 -17, D2 PAM-2 -8 and D2 ag-2 0.
For CCN(CC)C(=O)Cn1c(=O)n(CC(=O)N2CCCCC2)c(=O)c2sccc21 the results were D2 ag-1 0, D2 PAM-1 6, D2 antag 33*, D2 PAM-2 -1 and D2 ag-2 -2.
CCOc1ccccc1CN1CCc2nc(Nc3ccc4c(c3)OCCO4)ncc2C1 was read as D2 ag-1 1 and D2 PAM-2 -3.
For Cc1ccc(S(=O)(=O)N2CCOCC2)cc1C(=O)N1CCOCC1 the results were D2 PAM-1 -3, D2 PAM-2 18 and D2 ag-2 -2.
`O=C(NCc1cccnc1)c1ccc(-c2ccc(Cl)cc2)o1` gave D2 ag-1 0, D2 PAM-1 -17, D2 antag -19, D2 PAM-2 -17 and D2 ag-2 3.
For COc1cc(CC(=O)OCC(=O)NC(C)c2ccccc2)cc(OC)c1OC (centres undefined) the results were D2 PAM-1 15 and D2 ag-2 1.
For O=C(NCc1ccc(Cl)cc1)c1cnc2sc(N3CCCCCC3)nn2c1=O the results were D2 ag-1 2 and D2 PAM-2 -7.
Screening COc1ccc(OC)c(NC(=O)CN2C(=O)COc3ccc(S(=O)(=O)NC4CCCC4)cc32)c1 returned D2 ag-1 0.
Cc1ccc(C(=O)NCc2ccc3c(c2)CCN3C(=O)c2ccc(C)cc2)cc1 was read as D2 ag-1 1 and D2 PAM-2 -16.
COc1nc(C)ccc1-c1noc(-c2ccncc2)n1 was read as D2 ag-1 0, D2 PAM-1 -8, D2 antag -20, D2 PAM-2 38* and D2 ag-2 -1.
Cc1cc(C)n(-c2ccc(C(=O)OCC(=O)N(CC(C)C)C3CCS(=O)(=O)C3)cc2)n1 (centres undefined) was read as D2 ag-1 -1, D2 PAM-1 5, D2 antag 51*, D2 PAM-2 -2 and D2 ag-2 -1.
For Cc1ccccc1NC1=C(C(=O)c2ccccc2)N(C)S(=O)(=O)c2ccccc21 the results were D2 ag-1 1, D2 PAM-1 -20, D2 antag 3, D2 PAM-2 -9 and D2 ag-2 -2.
Screening Cc1ccc(-n2nnc3c(SCC(=O)NCC4CCCO4)ncnc32)cc1 (centres undefined) returned D2 ag-1 -1, D2 PAM-1 -2, D2 antag 46* and D2 ag-2 3.
Screening O=C(C[n+]1cccc(CNC(=O)c2ccc(OC(F)F)cc2)c1)Nc1ccc(F)cc1 returned D2 ag-1 -1, D2 PAM-1 -35, D2 antag 2, D2 PAM-2 -25 and D2 ag-2 -2.
For C=CCC1=C/C(=C\c2c(N)n3nc(CC(=O)N4CCCC4)sc3nc2=O)C=C(OC)C1=O the results were D2 ag-1 40*, D2 PAM-1 -2, D2 antag 2, D2 PAM-2 -5 and D2 ag-2 -5.
Screening Cc1ccc(NC(=O)CCC(=O)N/N=C/c2ccc(O)cc2)cc1 returned D2 ag-1 0, D2 PAM-1 -21, D2 antag -25, D2 PAM-2 -14 and D2 ag-2 -4.
`O=C1C(NS(=O)(=O)c2cccs2)=C(N2CCOCC2)C(=O)c2ccccc21` gave D2 ag-1 0, D2 PAM-1 -20, D2 antag 38*, D2 PAM-2 3 and D2 ag-2 -6.
Screening O=C1c2cccc(O)c2C(=O)c2c(O)cc(CO)cc21 returned D2 PAM-1 89* and D2 ag-2 14.
Screening CCOc1cc(Cl)c(S(=O)(=O)n2ccnc2)cc1Cl returned D2 ag-1 0 and D2 PAM-2 -2.
For Cc1ccc(NC(=O)c2cc3ccccn3n2)cc1F the results were D2 ag-1 -1 and D2 PAM-2 0.
For COc1cccc(NC(=O)N2C3CCCC2CC(NC(=O)C2CC2)C3)c1 (centres undefined) the results were D2 ag-1 1, D2 PAM-1 -4, D2 antag 34*, D2 PAM-2 -11 and D2 ag-2 -4.
For CCOC(=O)N1CCN(C(=O)Nc2ccc3oc(C)nc3c2)CC1 the results were D2 ag-1 1, D2 PAM-1 inconclusive, D2 antag 44* and D2 ag-2 7.
C=CCn1c(SCn2nnc3ccccc3c2=O)nnc1-c1ccc(Br)cc1 was read as D2 ag-1 -2, D2 PAM-1 -6, D2 antag -10, D2 PAM-2 36* and D2 ag-2 -1.
COc1ccc(NC(=S)N(CCCN2CCC(C)CC2)Cc2cccs2)cc1 was read as D2 ag-1 -1, D2 PAM-1 -18, D2 antag 18 and D2 ag-2 -1.
For COc1ccc(N(CC(=O)Nc2cccnc2)S(=O)(=O)c2ccccc2)cc1Cl the results were D2 ag-1 0, D2 PAM-1 -8, D2 antag 31*, D2 PAM-2 -21 and D2 ag-2 -1.
COc1ccc(S(=O)(=O)c2cn(Cc3ccccc3)c3cc(N4CCCC4)c(F)cc3c2=O)cc1 was read as D2 ag-1 0 and D2 PAM-2 4.
CCOc1ccccc1CNC(=O)c1cnc2sc(N3CCOCC3)nn2c1=O was read as D2 ag-1 0 and D2 PAM-2 -3.
For CCCCCCC(O)(c1ccc(OC)cc1)C(CN1CCOCC1)c1ccccc1 (centres undefined) the results were D2 ag-1 1, D2 PAM-1 -16, D2 antag 31*, D2 PAM-2 5 and D2 ag-2 -3.
`O=C(CSc1nnc(-c2ccccn2)n1Cc1ccccc1)Nc1ccc2c(c1)OCO2` gave D2 ag-1 0, D2 PAM-1 -22, D2 antag 15, D2 PAM-2 32* and D2 ag-2 -1.
Screening N/C(=N\OC(=O)c1ccco1)c1ccc(Br)cc1 returned D2 ag-1 3, D2 PAM-1 52*, D2 antag -8, D2 PAM-2 -7 and D2 ag-2 10.
COc1ccc(N2C(=O)CS(=O)(=O)C23C(=O)N(Cc2ccc(F)cc2)c2ccc(C)cc23)cc1 (centres undefined) was read as D2 ag-1 0 and D2 PAM-2 -2.
